Screening results deposited in PubChem BioAssay by National Center for Advancing Translational Sciences (NCATS).
Pf Dd2 growth: Plasmodium falciparum Dd2 growth inhibition; P. falciparum Dd2 growth, SYBR Green, 72 h; Potency, µM (series often up to 28.9 µM), for the others: at the highest dose activity, negative = inhibition, most hits filed as inhibitors; 120,000 tested, 4.3% active; active means well fitted inhibition curve with a large enough effect;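 further: plate controls were DMSO vehicle for no effect and reference drug for full effect; nearly all actives have a fitted effect of over 65% in size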
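Infected erythrocytes (Dd2, 0.3% parasitemia, 2.5% hematocrit final) are added to compound in RPMI-1640/Albumax II medium, grown 72 h at 37C in low oxygen, then lysed with saponin/Triton-X containing SYBR Green and read by fluorescence.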
Active calls of the source: *; i = inactive; [ ] = remark or other dose. The full list was thinned out, with hits kept by preference. Potency means the concentration at half of the fitted maximal effect.

SMILES	Pf Dd2 growth
O=C(Cn1ncc2c3ccccc3n(Cc3cccc(Cl)c3)c2c1=O)NCCCc1ccccc1	-6%
CN1CCc2nc3sc(C(=O)Nc4ccccc4C(F)(F)F)c(N)c3cc2C1	8.9µM*
O=C(CC1NC(=O)NC1=O)NCc1cccnc1Oc1ccccc1F (stereo unspecified)	17%
COCCNC(=O)[C@@H]1C[C@@H](O)CN1C1CCN(C(=O)COc2cccc(C)c2)CC1	-5%
Cc1ccc(CN2CCC(Cc3nc(-c4cccnc4)n[nH]3)C2)cc1C (stereo unspecified)	i
O=C(c1ccc2c(c1)OCO2)N1CCn2c(nnc2-c2ccccc2)C1	i
N#Cc1cccc(C(=O)N2CCNc3cnc(Nc4cccc(F)c4)nc3C2)c1	i
CCN(CC)CCOC(=O)c1ccc(NC(=O)c2cc3c(=O)n(CC)c4ccccc4c3s2)cc1	0.79µM*
CCOC(=O)c1c(C)oc2nc(C)nc(NCCc3ccc(OCC)cc3)c12	i[5.79 µM]
Cc1ccc(CC(=O)N(Cc2nc(-c3ccc(C)cc3)no2)C(C)C)cc1	-22%
Cc1ccc(NC(=O)N2CCC3(CC2)CC(Cc2nc(-c4ccccc4)no2)CCO3)cc1C (stereo unspecified)	8.9µM*
CC(=O)c1cccc(NC(=O)CCCSc2nc(-c3ccco3)cc(C(F)(F)F)n2)c1	3%
CCCCOc1cccc(C(=O)N2CCN(CCc3ccncc3)CC2)c1	-29%
O=C(NCc1ccc2c(c1)CCN2C(=O)c1ccc(F)cc1)c1c(F)cccc1F	8%
CC(C)c1ccc(NC(=O)CSC2=Nc3ccccc3C3=NC(CC(=O)NCc4cccs4)C(=O)N23)cc1 (stereo unspecified)	12%
Cc1ccccc1Oc1ncccc1CNC(=O)CCc1c(C)nn(C)c1C	-18%
O=C(NCc1ccnc2[nH]ccc12)c1ccc(C(F)(F)F)cc1	1%[44.1 µM]
O=C(NCCc1nc2ccccc2n1Cc1ccc(Cl)cc1Cl)c1ccco1	11µM*
CCn1nccc1C(=O)NCCn1ccn2nc(-c3ccc(C)c(C)c3)cc2c1=O	7.9µM*
Cc1ccc(C2Cn3nnc(-c4noc(-c5ccoc5)n4)c3CO2)cc1 (stereo unspecified)	i
O=C(NCCc1cccc(F)c1)C1CC(=O)N(c2n[nH]c3ccccc23)C1 (stereo unspecified)	-17%
CN(C)c1ncnc2sc3c(c12)CCN(Cc1ccc2cc[nH]c2c1)C3	1.3µM*
Cc1nn(CCC#N)c(C)c1[C@@H]1C=C[C@@H](NS(=O)(=O)c2cccs2)C1	-18%[44.1 µM]
Cc1ccc(-c2nc(C(=O)NCc3ccco3)no2)cc1	i
CCOc1cccc(CC(=O)NCc2ccc3c(c2)CCN3C(C)=O)c1OCC	66%
SMILES	Pf Dd2 growth
CN(CC1CCOCC1)C(=O)c1ccc(F)c(F)c1	-13%
CC(=O)N1Cc2ccccc2CC2(CCCN(CC3CCNC3)C2)C1 (stereo unspecified)	-4%
CCn1c(=O)c2cc(C(=O)Nc3cc(OC)c(OC)c(OC)c3)sc2c2ccccc21	i
N#CC1CCN(C(=O)c2nc(-c3cccnc3)c3cnccn23)CC1	-16%[44.1 µM]
Cc1nc2c(s1)CCCC2NC(=O)c1cc(-c2ccc(F)cc2)n[nH]1 (stereo unspecified)	-4%
CC(C)c1ccc(OCC(=O)c2ccc3c(c2)N(CCCC(=O)N2CCOCC2)C(=O)CO3)cc1	13µM*
c1ccc2c(c1)CCCN2CCCNc1ncncn1	-15%
Cc1noc(-c2cn(C3CCN(C(=O)COc4ccccc4)C3)nn2)n1 (stereo unspecified)	i
CCc1nnc2ccc(NC3CC3)nn12	2%
C=CCNC(=O)c1c[nH]c2cccnc12	9%[44.1 µM]
Cc1ccc(C(=O)N2CCC(c3nn(Cc4ccccc4)c(=O)[nH]3)CC2)cc1	-8%
COc1cc(C(=O)NCCSc2c(C)[nH]c3ccccc23)cc(OC)c1OC	-21%
CC(C)CCNC(=O)c1ccc2c(c1)N(C)C(=O)c1ccccc1S2	i
O=C(Cn1nc2n(c1=O)CCCCC2)Nc1ccccc1C(F)(F)F	37%
Cc1cccc(N2C(=O)CSC23C(=O)N(CC(=O)Nc2cccc(Cl)c2)c2ccccc23)c1 (stereo unspecified)	14µM*
O=C(O)c1ccc(-c2nc3ncccc3[nH]2)cc1	-7%[44.1 µM]
